Source: PubChem BioAssay
Hits are enriched below; roughly 0.51% of the tested compounds scored in any of these assays.
E coli growth-1: inhibitors of Escherichia coli growth; OD600, 23 h; hits give low values; hit rate 0.21% among 330,000; OD600 absorbance (no concentration beside the values);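 active = OD600 absorbance below the run mean of sample wells minus 3.6 SD, in any replicate, cut at about 0.56 in these data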
AddAB inh: less growth of phage-infected E. coli with AddAB; AID 435030; E. coli expressing H. pylori AddAB, absorbance growth; inhibition, % at 11.9 µM; hit rate 0.29% among 330,000; in the data active = inhibition above about 12%
phage Ecoli inh: E. coli growth loss with phage present; growth absorbance; inhibition, % at 11.9 µM; hit rate 0.26% among 360,000; in the data active = inhibition above about 11%
E coli growth-2: reduces bacterial viability in AddAB counter-screen. E. coli V3065 growth, OD600 absorbance, 18 h. inhibition, % at 11.9 µM. hit rate 0.27% among 330,000;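 active = inhibition above the campaign's mean inhibition across all tested compounds plus 3 SD, cut at about 9.9% in these data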;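 also: uninfected addAB+ strain grown without phage in ampicillin broth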
Tat transport: inhibitors of E. coli Tat protein transport; E. coli MC4100 TorA-mCherry Tat export, fluorescence; AID 488895; inhibition, % at 10 µM; hit rate 0.036% among 340,000;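 active = mean replicate inhibition at least 50% and at least half of replicates individually reaching 50%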;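 also: exported cargo escapes ClpAP degradation while cytoplasmic cargo is degraded and loses fluorescence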
p-CIP stab down: compounds decreasing mouse p/CIP protein stability; hit rate 0.01% among 290,000; F442A p/CIP-EGFP cells, EGFP fluorescence, 16 h; Q05BA5; decrease of EGFP signal, % at 10 µM;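 active = EGFP signal decrease of at least 30% at 10 µM or well 3 SD below plate mean, unless failing retest; inactive = the rest, including hits failing retest or dose response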
Large screens that a line does not name were inactive; ! = not active in a repeat.

O=C1CCC(c2ccc(-n3ccnc3)cc2)=NN1	E coli growth-1 0.48 (no result: p-CIP stab down)
C/C(CC(=O)Nc1cc(C)ccn1)=N\NC(=O)c1cccc(C)c1O	phage Ecoli inh 11 (no result: E coli growth-1)
CCCCCN=C(N)NN=Cc1c[nH]c2ccc(OC)cc12	E coli growth-1 0.0595 (no result: AddAB inh, phage Ecoli inh, E coli growth-2, Tat transport, p-CIP stab down)
Cc1cc(Nc2cccc(Cl)c2)nc(NCc2ccccc2)n1	E coli growth-1 0.46
CCn1cc(C(=O)NNC(=O)c2ccc(Cl)cc2)c(=O)c2ccc(C)nc21	E coli growth-1 0.38 (no result: phage Ecoli inh)
CC(=O)OCc1c(COC(C)=O)[n+](=O)c2ccccc2n1[O-]	E coli growth-1 0.47
CC(C)S(=O)(=O)c1csc(NC(=O)Nc2ccc(Cl)cc2)c1	E coli growth-1 0.474
COC(=O)c1cc(S(=O)(=O)N2c3ccccc3CC2C)c[nH]1 (stereo unspecified)	none
NC(=S)N/N=C/c1c(O)ccc2ccccc12	none (no result: E coli growth-1)
COc1ccc2c(c1OC)C(=O)OC2C1c2c(cc3c(c2OC)OCO3)CCN1C (stereo unspecified)	none
O=S1(=O)CCC(NC(=S)SCCOc2ccccc2)C1 (stereo unspecified)	E coli growth-1 0.49
Cc1nonc1C(=O)NN=Cc1ccc([N+](=O)[O-])o1	E coli growth-1 0.5 (no result: AddAB inh, phage Ecoli inh, E coli growth-2, Tat transport, p-CIP stab down)
COc1cccc(C=NNc2ncnc(Cl)c2N)c1O	E coli growth-1 0.17 (no result: AddAB inh, phage Ecoli inh, E coli growth-2, Tat transport, p-CIP stab down)
Nc1ncnc2c1ncn2C1CCCO1 (stereo unspecified)	none (no result: p-CIP stab down)
Cc1ccc(CN=c2c([N+](=O)[O-])nn(-c3ccc4c(c3)OCCO4)n2O)cc1	none
CCn1cc(C(=O)NCc2ccc3c(c2)OCO3)c(=O)c2ccc(C)nc21	none (no result: E coli growth-1, AddAB inh, phage Ecoli inh, E coli growth-2, Tat transport)
NC(=O)c1cc(C(=O)c2ccc(Cl)cc2Cl)c[nH]1	E coli growth-1 0.501
O=C1c2cc(Br)ccc2N(Cc2ccc(Br)cc2)S(=O)(=O)C1c1cc(Cl)c(Cl)cc1[N+](=O)[O-] (stereo unspecified)	E coli growth-2 12 (no result: E coli growth-1, phage Ecoli inh, p-CIP stab down)
C/C(=N/NC(=O)CNC(=O)COc1ccccc1)c1ccc(Cl)cc1	none (no result: E coli growth-1)
N#CCc1ccc(NC(=O)/C=C/c2ccc([N+](=O)[O-])o2)cc1	E coli growth-1 0.41 (no result: AddAB inh, phage Ecoli inh, E coli growth-2)
Cc1ccc2nc(-c3ccccn3)c(Nc3ccccc3C)n2c1	E coli growth-1 0.5
C=CCC(CC(=O)OC(C)(C)C)C(=O)OCC1CCCN1C(=O)C(CC=C)CC(=O)NCCO (stereo unspecified)	none (no result: AddAB inh, phage Ecoli inh, E coli growth-2, Tat transport, p-CIP stab down)
CCn1cc(C(=O)O)c(=O)c2cnc(N3CCN(C(=S)NC(=O)c4ccc(OC)cc4)CC3)nc21	E coli growth-1 0.429
Cc1ccc(NC(=O)CN2C(=O)C3CC=CCC3C2=O)cc1S(=O)(=O)N1CCOCC1 (stereo unspecified)	none
CCCCNC(=O)Cc1c(O)c2ccccc2[nH]c1=O	none
CC[C@@H](C(=O)[C@@H](C)[C@@H](O)[C@H](C)[C@@H]1O[C@@H]([C@@H](CC)C(=O)O)CC[C@@H]1C)[C@H]1O[C@]2(C=C[C@@H](O)[C@]3(CC[C@@](C)([C@H]4CC[C@](O)(CC)[C@H](C)O4)O3)O2)[C@H](C)C[C@@H]1C	phage Ecoli inh 12 (no result: E coli growth-1, AddAB inh, E coli growth-2, p-CIP stab down)
COc1ccc(NC(=O)c2cn(CCC#N)nc2-c2cccs2)cc1	none
c1ccc(-c2nnc(CN3CCN(C(c4ccccc4)c4ccccc4)CC3)o2)cc1	none
CC(=O)NS(=O)(=O)c1ccc(N)cc1	E coli growth-2 10.2!
Oc1c(CN2CCN(c3ccccn3)CC2)cc(Cl)c2cccnc12	E coli growth-1 0.534 (no result: phage Ecoli inh)
Cc1cccc(Nc2nc(NCc3ccco3)c3ccccc3n2)c1	E coli growth-1 0.43
CC(=O)Oc1c(I)cc(I)cc1C(=O)Nc1ccc(Cl)cc1	E coli growth-2 11.9 (no result: E coli growth-1)
CCOC(=O)N1CCC(N2C(=O)c3ccccc3C2Nc2cc(C(=O)OC)cc(C(=O)OC)c2)CC1 (stereo unspecified)	phage Ecoli inh 100
O=[N+]([O-])c1cccc(/C=C/c2nc[nH]c2[N+](=O)[O-])c1	E coli growth-2 11
CCCCC(=O)Nc1ccc(C(=O)NCc2ccncc2)cc1	none
Oc1c(Cl)cc(CN2CCCCC2)c2cccnc12	E coli growth-2 10.8 (no result: E coli growth-1, phage Ecoli inh)
O=C(CNC(=S)N(CCCN1CCOCC1)Cc1cccs1)N1CCCC1	E coli growth-1 0.54
C=CCn1c(=O)c(C(=O)NCc2ccccc2)c(O)c2ccccc21	E coli growth-2 11
CC(NC(=O)c1ccc2c(c1)S(=O)(=O)N=C1CCCCCN12)c1ccc(S(N)(=O)=O)cc1 (stereo unspecified)	none
COc1ccc(CC(N)C(=O)NC2C(CO)OC(n3cnc4c(N(C)C)ncnc43)C2O)cc1 (stereo unspecified)	E coli growth-1 0.302 (no result: AddAB inh, phage Ecoli inh, E coli growth-2, Tat transport, p-CIP stab down)
Cn1c(=O)[nH]c(=O)c2c1nc(Br)n2CC(O)COCc1ccccc1 (stereo unspecified)	none
O=C(O)CN1C(=O)/C(=C\c2cc([N+](=O)[O-])ccc2OCc2ccccc2Cl)SC1=S	E coli growth-1 0.54
C=CCOC(=O)c1cn(CC)c2nc(C)ccc2c1=O	E coli growth-1 0.52
O=C(NCCc1cccc(F)c1)C1CCC(=O)N(CCCc2ccccc2)C1 (stereo unspecified)	none
N#Cc1cccc(NC(=O)Nc2cccs2)c1	E coli growth-1 0.542
CCCCN(C)CCOc1ccccc1OCC	E coli growth-1 0.065
Cc1n[nH]c(=S)n(NC(=O)/C=C/C(=O)Nn2c(=S)[nH]nc(C)c2=O)c1=O	none (no result: AddAB inh, E coli growth-2)
O=[N+]([O-])c1ccc(C=NNC(=S)Nc2ccccc2C(F)(F)F)o1	E coli growth-1 0.49 (no result: AddAB inh, phage Ecoli inh, E coli growth-2, Tat transport, p-CIP stab down)
CCOC(=O)N1CCN(Cc2ccc(O)c3ncccc23)CC1	none (no result: Tat transport)
CN(C)CCCNc1cc(C(C)(C)C)nc2c(-c3ccc(Cl)cc3)cnn12	E coli growth-1 0.273
CCCCCCCCCCCCCCCC(=O)OC(CC(=O)O)C[N+](C)(C)C (stereo unspecified)	Tat transport 54 (no result: p-CIP stab down)
COc1ccc(Br)cc1C=NNC(=O)c1ccc2nc[nH]c2c1	none (no result: AddAB inh, phage Ecoli inh, E coli growth-2, Tat transport, p-CIP stab down)
COc1cccc(/C=N/Nc2nccnc2Cl)c1O	none (no result: E coli growth-1, AddAB inh, E coli growth-2)
CNC[C@H](CC1CCCCC1)NC[C@H](CO)NCCc1cccc(C(F)(F)F)c1	none (no result: E coli growth-1)
Cn1c(N)c(S(=O)(=O)N2CCN(c3ccccc3F)CC2)c(=O)n(C)c1=O	none
CCC(=O)NNC(=S)NC(=O)c1ccc(C)cc1	E coli growth-1 0.5
CC(CCOC1=NS(=O)(=O)c2ccccc21)NC(=O)C(=O)Nc1ccccc1 (stereo unspecified)	none
OC1(c2cccnc2)CCN(Cc2nnnn2Cc2ccccc2)CC1	none
CC(=O)NCCc1ccc(C(=O)COC(=O)c2cccn2C)cc1	none (no result: p-CIP stab down)
O=C(CNC(=O)c1ccccc1)NN=Cc1ccc([N+](=O)[O-])o1	none (no result: AddAB inh, phage Ecoli inh, E coli growth-2, Tat transport, p-CIP stab down)
C=C1CC2C3CCc4cc(OC)ccc4C3CC[C@]12C (stereo partly specified)	none (no result: AddAB inh, phage Ecoli inh, E coli growth-2, Tat transport, p-CIP stab down)
CN(C)C1C(=O)C(C(N)=O)=C(O)[C@@]2(O)C(=O)C3=C(O)c4c(O)ccc(Cl)c4C(O)C3CC12 (stereo partly specified)	E coli growth-1 0.063 (no result: AddAB inh, phage Ecoli inh, E coli growth-2, Tat transport, p-CIP stab down)
COc1ccc(-n2c(C)cc(C(=O)CSc3nnc(-c4ccoc4C)n3C)c2C)cc1	none
COc1cc(=O)oc(C=O)c1C	none (no result: E coli growth-1, AddAB inh, E coli growth-2, Tat transport, p-CIP stab down)
CN(C)C(=O)c1cc(C(=O)c2ccc(Cl)cc2Cl)c[nH]1	none
OCC(O)CNC(=S)NC1CCCCC1 (stereo unspecified)	none
N#CC(=NNc1ccc(Cl)cc1)C(N)=S	E coli growth-1 0.454 (no result: AddAB inh, phage Ecoli inh, E coli growth-2, Tat transport, p-CIP stab down)
